test system: ULK2; settings: concentration: 1 μM, replicates: in singlicate; n = 1
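Note: KINOMEscan kinase panel screen.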

Structure (SMILES) | %Inh [%]
CC(C)(C)n1cnc2c(N)ncnc21 [SKF-97359] | 0
Cc1cccc(Cn2ccn3c(=O)cc(N4CCOCC4)nc23)c1 [GSK2297542] | 0
c1ccc(-c2cc(-c3c[nH]nc3-c3ccccn3)ccn2)cc1 [GW576604] | 0
O=C(Nc1cccc(-c2nn3ncccc3c2-c2ccnc(Nc3cccc(C(F)(F)F)c3)n2)c1)c1c(F)cccc1F [GSK299495] | 0
COc1cc2c(cc1OC[C@@H](O)CO)ncc1c3ccc(C#N)cc3[nH]c21 | 99.2
N#Cc1ccc(-c2cc(-c3c[nH]nc3-c3ccccn3)ccn2)cc1 [GW693028] | 0
Fc1ccc(-c2ncn(CCCN3CCOCC3)c2-c2ccccn2)cc1 [SB-211742] | 0
COc1ccc(Nc2nccc(N3CCC(NC(=O)Nc4cccc(C(C)=O)c4)C3)n2)cc1 (stereo not drawn) [GSK1379731] | 0
Cn1cc(-c2ccc3c(c2)CCN3C(=O)Cc2ccccc2Cl)c2c(N)ncnc21 [GSK2608885] | 0
CNc1ncnc2[nH]ncc12 [SKF-18355] | 42
Cc1cccc(-c2nc(Nc3ccc4ncsc4c3)c3ccccc3n2)n1 [GW867588] | 0
[2H]C([2H])(c1cccc(C(F)(F)F)c1C)n1ccn2c(=O)nc(N3CCOCC3)cc12 [GSK2336394] | 0
Cc1c2ccc(N(C)c3ccnc(Nc4cccc(S(N)(=O)=O)c4)n3)cc2nn1Cc1ccccc1.Cl.Cl [GW787226] | 0
O=C(c1ccc(-c2cc(-c3c[nH]nc3-c3ccccn3)ccn2)cc1)N1CCOCC1 [GW812171] | 38
CCn1cnc2c(N)ncnc21 [GW345098] | 21
Cl.Nc1ncnc2occ(-c3ccc(NC(=O)Nc4cc(C(F)(F)F)ccc4F)cc3)c12 [SB-707548] | 0
CC(=O)Nc1ccc(COc2ccc(Nc3ccnc4cc(-c5ccccn5)ccc34)cc2)cc1.Cl [GW440148] | 0
Cc1nnc(-c2ccc3occ(-c4ccc(C(C)O)cc4)c3c2)o1 (stereo not drawn) | 2

Structure (SMILES) | %Inh [%]
Cc1nnc(-c2ccc3ncc(-c4ccc(S(C)=O)cc4)n3c2)o1 (stereo not drawn) | 18
c1ccc(-c2n[nH]cc2-c2ccnc3ccccc23)nc1 [GW271431] | 0
CCCCCc1nc2c(N)ncnc2n1CCCCC [SKF-97255] | 12
CN1c2ccc(CNc3ccc(F)cc3)cc2-c2c(cnn2C)S1(=O)=O | 0
NCC(NC(=O)c1cc(-c2cn[nH]c2)c(-c2ccnc3[nH]ccc23)s1)c1ccccc1.O=C(O)C(F)(F)F.O=C(O)C(F)(F)F (stereo not drawn) [GSK1325775] | 7
O=C(Nc1n[nH]c2cc(-c3cccc(F)c3)ccc12)C1CC1 [SB-735464] | 12
COc1ccc(COc2cc(-n3cnc4ccccc43)sc2C(N)=O)cc1 [GSK1024304] | 0
CN(C(=O)c1ccc(-c2cc(-c3c[nH]nc3-c3ccccn3)ccn2)cc1)C1CCOCC1 [GW810083] | 14
O=c1cc(N2CCOCC2)nc2n(Cc3cccc(Cl)c3Cl)c(C3CC3)nn12 [GSK2358994] | 10
COc1cc2ncn(-c3cc(OCc4sccc4Cl)c(C(N)=O)s3)c2cc1OC [GSK448459] | 0
CCc1ccnc(/C=C/c2n[nH]c3cc(Sc4ccccc4C(=O)NC)ccc23)c1 | 31
CSc1ccc(-c2cc3ncnc(SCC(=O)O)c3s2)cc1 | 8
COc1ccc(Nc2nccc(N3CCC(NC(=O)Nc4cc(C)ccc4C)C3)n2)cc1 (stereo not drawn) [GSK1379741] | 0
Cc1c(Cn2c(C)nn3c(=O)cc(N4CCOC(C)C4)nc23)cccc1C(F)(F)F (stereo not drawn) [GSK2344444] | 0
O=C1NC(=O)C(N2CCc3ccccc32)=C1c1cccc(Cl)c1 [SB-408010] | 0
Cn1ccc2ncnc(Oc3ccc(NC(=O)Nc4ccncc4)c(Cl)c3)c21 | 10
O=C(NOCC1CC1)c1ccc(F)c(F)c1Nc1ccc(I)cc1Cl | 0
Cc1ccc(NC(=O)c2ccnc(N3CCN(C)CC3)c2)cc1-c1ccc(C(=O)NCC2CC2)cc1 [GW775604] | 100

— publication PMC5540273 (PLoS ONE, 2017)
